Source: ChEMBL document CHEMBL4513146, “CO-ADD screening of Karazin Kharkiv National University (Ukraine) compounds”
Potency and affinity values are given separately.

Legend:
Staphylococcus aureus = details: Concentration 32 ug.mL-1;; ASSAY_TEST Inhibition of Bacterial Growth; detection method Absorption (OD600); MEDIA CAMHB; plate type 384well; NBS; CORNING #3640; time 18 hr
Escherichia coli = details: Concentration 32 ug.mL-1;; ASSAY_TEST Inhibition of Bacterial Growth; detection method Absorption (OD600); MEDIA CAMHB; plate type 384well; NBS; CORNING #3640; time 18 hr

SMILES	Inhibition (Staphylococcus aureus)	Inhibition (Escherichia coli)
N#CCn1nc2n(Cc3ccc(F)cc3)c(=O)c3ccccc3n2c1=O	1.37%	-10.2%
O=C(Cn1nc2ccc(SCc3ccc(Cl)cc3)nn2c1=O)NCc1ccc2c(c1)OCO2	-2.67%	-11.22%
Cc1c(Cl)cccc1-n1ccn2c(=O)n(Cc3c(F)cccc3Cl)nc2c1=O	-0.05%	-8.85%
CC(C)c1nnc2c(SCC(=O)N3CCN(c4ccc(F)cc4)CC3)nc3ccccc3n12	10.21%	-1.94%
O=C(Cn1nc2c(Oc3ccccc3)nc3ccccc3n2c1=O)Nc1ccc2c(c1)OCO2	13.59%	2.6%
O=C(Cn1nc2c(N3CCSCC3)nc3ccccc3n2c1=O)NCc1ccccc1	1.1%	-1.64%
O=C(Cn1nc2c(Oc3ccccc3)nccn2c1=O)Nc1ccc(Cl)cc1	8.53%	-4.75%
COc1ccc(-c2cc3c4nnc(SCC(=O)NCc5ccccc5Cl)n4ccn3n2)cc1	-4.22%	-7.58%
CC(C)c1nnc2c(=O)n(CC(=O)Nc3ccc(F)cc3F)c3ccccc3n12	12.23%	2.42%
O=C(Cn1nc2nc(Nc3ccc(F)cc3)ccn2c1=O)Nc1ccc(F)cc1	-16.48%	-2.62%
Cc1cccc(-c2nc(CSc3nc4ccccc4n4c(C(C)C)nnc34)c(C)o2)c1	9.08%	2.13%
CCOc1ccc(-n2ccn3c(SC(C)C(=O)Nc4ccc(OC)cc4)nnc3c2=O)cc1 (configuration not stated)	5.98%	-5.92%
CCCN(C)c1nccn2c(=O)n(CC(=O)Nc3cccc(C(C)=O)c3)nc12	10.12%	-7.5%
COc1ccc(N2CCN(C(=O)Cn3nc4c(Oc5cccc(C)c5C)nccn4c3=O)CC2)cc1	7.43%	-1.11%
Cc1ccc(Cl)cc1NC(=O)CSc1nc2ccccc2n2c(C)nnc12	-8.21%	-3.62%
Cc1cc2nn(CC(=O)Nc3ccccc3C)c(=O)n2c(Nc2ccc(F)c(C)c2)n1	4.45%	-4.23%
COc1ccccc1-n1ccn2c(SCC(=O)Nc3ccc(C)cc3Cl)nnc2c1=O	8.71%	-9.42%
COc1ccc2[nH]cc(C(=O)CSc3nnc4c(=O)n(-c5cccc(Cl)c5C)ccn34)c2c1	18.84%	2.67%
Cc1nnc2c(=O)n(CC(=O)NC3CCCC3)c3ccccc3n12	4.23%	-6.29%
CC(=O)c1ccc(NC(=O)Cn2nc3c4cc(-c5ccc(Cl)cc5)nn4ccn3c2=O)cc1	8.4%	0.52%
CSc1cccc(NC(=O)Cn2nc3c(Sc4cccc(F)c4)nccn3c2=O)c1	2.75%	-0.46%
Cc1ccc(Cl)cc1NC(=O)CSc1nnc2ccc(C(=O)Nc3cccc(F)c3)cn12	14.11%	0.94%
COc1ccc(-c2cc3c4nnc(SCC(=O)NCc5ccc(Cl)cc5)n4ccn3n2)cc1	-1.89%	-4.94%
CC(=O)c1cccc(NC(=O)Cn2c(=O)c3nnc(C(C)C)n3c3ccccc32)c1	9.36%	0.14%

SMILES	Inhibition (Staphylococcus aureus)	Inhibition (Escherichia coli)
Cc1ccc(Cl)cc1NC(=O)CSc1nnc2c(=O)n(-c3ccccc3)ccn12	7.91%	-1.12%
COc1ccc(C(=O)CSc2nnc3c(=O)n(-c4ccc(F)c(F)c4)ccn23)cc1OC	3.91%	-0.1%
CCOC(=O)c1ccc(NC(=O)Cn2nc3ccc(S(=O)(=O)C(C)(C)C)nn3c2=O)cc1	5.05%	-4.95%
O=C(CSc1nnc2c(=O)n(-c3ccc(F)cc3)ccn12)NCC1CCCO1 (configuration not stated)	0%	-8.97%
O=C(Cn1nc2ccc(C(=O)NCc3ccccc3)cn2c1=O)Nc1ccc2c(c1)OCO2	7.86%	-0.58%
O=c1c2nn(Cc3ccccc3Cl)c(=O)n2ccn1-c1ccccc1	-1.67%	-5.84%
CC(C)CCNC(=O)Cn1nc2n(Cc3cccs3)c(=O)c3sccc3n2c1=O	3.31%	-5.47%
CCc1nnc2c(SCC(=O)Nc3ccc(C(=O)OC)cc3)nc3ccccc3n12	1.34%	-1.9%
CCc1nnc2c(=O)n(CC(=O)Nc3ccc(Br)cc3F)c3ccccc3n12	-3.08%	3.54%
Cc1ccc(N(Cc2cc(F)cc(F)c2)S(=O)(=O)c2cccn3c(C)nnc23)cc1	11.96%	-4.21%
COc1ccc(NC(=O)Cn2nc3c(Sc4ccccc4)nccn3c2=O)c(OC)c1	-11.13%	-9.08%
Cc1ccc(NC(=O)Cn2nc3ccc(SC(C)(C)C)nn3c2=O)c(Cl)c1	-0.06%	-7.75%
CCc1nnc2c(S(=O)(=O)N(Cc3cccc(Cl)c3)c3ccccc3)cccn12	4.22%	-6.56%
O=C(NCc1ccccc1)c1ccc2nn(CC(=O)N3CCN(c4ccccc4F)CC3)c(=O)n2c1	3.54%	-3.36%
Cc1cc2nn(CC(=O)Nc3cccc(C)c3C)c(=O)n2c(Nc2ccc(F)c(C)c2)n1	2.54%	-7.8%
CCCCOc1ccc(-c2cc3c4nnc(SCC(=O)Nc5ccccc5Cl)n4ccn3n2)cc1	3.41%	-3.41%
COc1ccc(CNC(=O)Cn2nc3c(Oc4cccc(C)c4C)nccn3c2=O)cc1	-12.87%	0.86%
COc1cccc(CNC(=O)CSc2nnc3c(=O)n(-c4ccc(F)cc4)ccn23)c1OC	19.94%	2.01%
Cc1ccc(CNC(=O)CSc2nnc3c4cc(-c5ccc(F)cc5)nn4ccn23)cc1	12.38%	-2.28%
Cc1ccc(-c2noc(Cn3nc4ccc(-c5ccccc5)nn4c3=O)n2)cc1	-9.52%	-11.36%
CCOC(=O)c1ccc(NC(=O)Cn2nc3c4cc(-c5ccc(C)c(C)c5)nn4ccn3c2=O)cc1	3.76%	-8.53%
CCCn1c(=O)c2sccc2n2c(=O)n(CC(=O)c3cccc(OC)c3)nc12	2.99%	-2.97%
CCc1nnc2c(S(=O)(=O)N(Cc3cc(F)cc(F)c3)c3ccccc3)cccn12	7.38%	-4.8%
Cc1ccc(NC(=O)Cn2nc3ccc(SC(C)C)nn3c2=O)c(C)c1	-3.52%	4.56%

SMILES	Inhibition (Staphylococcus aureus)	Inhibition (Escherichia coli)
CC(C)NC(=O)Cn1nc2n(Cc3ccco3)c(=O)c3sccc3n2c1=O	9.36%	3.27%
Cc1cc(C)cc(Nc2nc(C)cc3nn(CC(=O)Nc4cccc(Cl)c4)c(=O)n23)c1	6.53%	-7.17%
Cc1ccc(Oc2nccn3c(=O)n(CC(=O)Nc4ccc(C)cc4Br)nc23)cc1	4.05%	-2.42%
CCOC(=O)c1ccc(NC(=O)Cn2nc3c4cc(-c5ccc(Cl)cc5)nn4ccn3c2=O)cc1	1.13%	-5.39%
Cc1ccc(Cn2nc3c(=O)n(-c4cccc(Cl)c4C)ccn3c2=O)cc1	8.26%	-3.14%
COc1cc(NC(=O)Cn2nc3c(SC4CCCCC4)nccn3c2=O)cc(OC)c1	0.44%	-4.73%
COc1ccc(NC(=O)Cn2nc3c(N4CCOCC4)nccn3c2=O)c(OC)c1	14.25%	-1.5%
O=c1n(Cc2cccc(C(F)(F)F)c2)nc2c(S(=O)(=O)N3CCCCCC3)cccn12	5.28%	-7.6%
COc1cccc(Sc2nc3ccccc3n3c(=O)n(CC(=O)Nc4c(C)cc(C)cc4C)nc23)c1	1.84%	-6.13%
Cc1cc(C)cc(Nc2nc(C)cc3nn(CC(=O)Nc4ccc(F)cc4F)c(=O)n23)c1	11.96%	-0.48%
O=C(Cn1nc2ccc(-c3ccc(Cl)cc3)nn2c1=O)N1CCN(c2ccc(F)cc2)CC1	4.1%	-5.18%
Cc1cc(C)c(NC(=O)Cn2nc3ccc(SCc4ccc(Cl)cc4)nn3c2=O)c(C)c1	-5.02%	-8.63%
COc1ccc(NC(=O)Cn2nc3c(SC4CCCCC4)nccn3c2=O)cc1OC	4.77%	-3.78%
CCOc1ccc(-n2ccn3c(SCC(=O)Nc4cccc(Cl)c4)nnc3c2=O)cc1	-0.75%	2.43%
CC(C)CCn1c(=O)c2sccc2n2c(=O)n(CCOc3ccccc3)nc12	0.45%	-7.84%
O=c1c2nnc(-c3cccc([N+](=O)[O-])c3)n2ccn1-c1ccc(F)cc1	13.28%	-1.02%
O=c1c2sccc2n2c(=O)n(Cc3ccc(F)cc3)nc2n1Cc1cccs1	13.21%	-2.41%
N#Cc1cccc(NC(=O)CSc2nnc3c4cc(-c5ccccc5)nn4ccn23)c1	2.79%	-3.47%
Cc1ccc(C)c(CSc2nnc3c(=O)n(-c4ccc(Br)cc4)ccn23)c1	3.9%	-0.75%
COc1ccccc1N1CCN(C(=O)Cn2nc3c(Oc4ccc(C)cc4)nccn3c2=O)CC1	6.41%	0.36%
COc1cc(NC(=O)CSc2nnc3c(=O)n(-c4ccc(C)c(C)c4)ccn23)cc(OC)c1	3.54%	-13.82%
CCCCN(CC)C(=O)CSc1nnc2c(=O)n(Cc3ccccc3F)ccn12	1.71%	-7.34%
COc1ccc(NC(=O)Cn2nc3ccc(-c4ccccc4)nn3c2=O)cc1Cl	-3.72%	-7.68%
